# Measurements from PubChem BioAssay (NCATS).
# Calls of active or inactive are those of the source. The call rests on the fitted dose curve; in most records, active means well fitted activation curve with a large enough effect; inconclusive means small, poorly fitted or top-dose-only effect; inactive means flat fitted curve, though single readings scatter.
# Assay: Confirmation and Secondary Assay for Modulators of Hemoglobin Beta Chain Splicing at IVS2 654 locus (AID 910);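 further: HeLa cells stably carrying EGFP split by mutant beta-globin IVS2-654 intron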
# Details: HeLa EGFP-654 splicing reporter, GFP fluorescence, 48 h; series mostly up to 46.1 µM
# Description: NIH Chemical Genomics Center [NCGC] NIH Molecular Libraries Screening Centers Network [MLSCN] MLSCN Grant: 1 X01 MH080684-01 PI Name: Dr. Ryszard Kole NCGC Assay Overview: Modulation of Alternative Splicing as Therapy Abnormal splicing is associated with a number of diseases, including cancer and genetic diseases such as cystic fibrosis, muscular dystrophy and beta-thalassemia. Alteration of disease associated splicing patterns provides a promising target for treatment. […] Mutations in the second intron of the b-globin gene at positions 654 or 705 are clinically relevant and cause mis-splicing which results in an out of frame gene product. […] EGFP-654 HeLa Cells as screen system. HeLa cell lines were stably transfected with a construct in which the EGFP (enhanced green fluorescent protein) cDNA was interrupted by the second intron of the beta-globin gene (IVS2-654). The ISV2 intron contains mutations which cause mis-splicing of EGFP and premature termination of EGFP which results in a nonfluorescent protein product. […] Expression of the transgene was driven by the CMV promoter. We concluded that a low molecular weight compound, which restored correct splicing of intron 2 would also generate functional EGFP protein, resulting in a fluorescent signal. Thus, the HeLa cells that express the EGFP-654 construct can be used for high throughput screening of a chemical library.
# NCGC Assay Protocol Summary: Confirmatory Screening. Freshly thawed HeLa EGFP-654 cells were seeded in 5 ul of optimem media (Invitrogen) containing 2 % fetal calf serum (Hyclone) and 1x penicillin/streptomycin (Invitrogen) at a concentration of 500 cells per well in 1536-well plates. Cells were incubated overnight at 37C in 5% CO2. The next day, cells were treated with DMSO, 500 nM antisense ISV2 654 PNA control oligo, or library compound and allowed to grow at 37C in 5% CO2 for 2 days. The PNA oligo blocked the mutation site in the intron and allowed proper (wild type) splicing to occur, resulting in full length EGFP expression and also allowed for optimization of the assay parameters. Plates were read in the Acumen Explorer (TTP Labtech) using 488 nm laser excitation and 500-520 nm emission PMT filter in a 1 x 8 uM capture mode. Fluorescnet objects ranging in size from 5 to 250 uM were measured and the total peak GFP intensity for each well was used for data analysis. Keywords: Thalassemia, beta-thalassemia, beta-globin, EGFP, ISV2 654, ISV2 705, SSO, PNA, antisense, splicing, MLSMR, MLSCN, NIH Roadmap, qHTS, NCGC
row,Compound,outcome
1,CCN(CC)CC(=O)Nc1c(C)cccc1C,inactive
2,Fc1ccc(C(c2ccc(F)cc2)N2CCN(C/C=C/c3ccccc3)CC2)cc1,inactive
3,CCCCCN(CCCCC)C(=O)C(CCC(=O)O)NC(=O)c1ccc(Cl)c(Cl)c1 (stereo not given),inactive
4,CN1CCN(C2=Nc3ccccc3Oc3ccc(Cl)cc32)CC1,inactive
5,CNCCCN1c2ccccc2CCc2ccccc21,inactive
6,Cc1nc2ccccn2c(=O)c1CCN1CCC(C(=O)c2ccc(F)cc2)CC1,inactive
7,CC(C)COCC(CN(Cc1ccccc1)c1ccccc1)N1CCCC1 (stereo not given),inactive
8,CC(C)(Oc1ccc(CCNC(=O)c2ccc(Cl)cc2)cc1)C(=O)O,inactive
9,CC(C)[N+](C)(CCOC(=O)C1c2ccccc2Oc2ccccc21)C(C)C,inactive
10,CN=C(NC#N)NCCSCc1nc[nH]c1C,inactive
11,O=C(O)CCCCCCCC(=O)O,inactive
12,Nc1c2c(nc3ccccc13)CCCC2O (stereo not given),inactive
13,CC[N+](C)(C)c1cccc(O)c1,inactive
14,CC(=O)Nc1nnc(S(N)(=O)=O)s1,inactive
15,C=CCc1ccccc1OCC(O)CNC(C)C (stereo not given),inactive
16,c1ccc2c(c1)CCCC2C1=NCCN1 (stereo not given),inactive
17,CCn1nc(C(=O)O)c(=O)c2cc3c(cc21)OCO3,inactive
18,NC(=O)N1c2ccccc2C=Cc2ccccc21,inactive
19,COC(=O)C1=C(C)NC(C)=C(C(=O)OCCN(C)Cc2ccccc2)C1c1cccc([N+](=O)[O-])c1 (stereo not given),inactive
20,CCCOc1ccccc1-c1nc2n[nH]nc2c(=O)[nH]1,inactive

row,Compound,outcome
1,CC(=O)OC(C)C[N+](C)(C)C (stereo not given),inactive
2,CN1CCN(CC(=O)N2c3ccccc3C(=O)Nc3cccnc32)CC1,inactive
3,CN(C)CCN(Cc1cccs1)c1ccccn1,inactive
4,CCN(CC)CCNC(=O)c1cc(S(C)(=O)=O)ccc1OC,inactive
5,C[n+]1cc2c3c(ccc2c2ccc4cc5c(cc4c21)OCO5)OCO3,inactive
6,CCCN(CCC)CCc1cccc2c1CC(=O)N2,inactive
7,COc1ccc(CN(CCN(C)C)c2ccccn2)cc1,inactive
8,CCCCNc1ccc(C(=O)OCCN(C)C)cc1,inactive
9,CC(C)NCC(O)c1cc(O)cc(O)c1 (stereo not given),inactive
10,CC1=NS(=O)(=O)c2cc(Cl)ccc2N1,inactive
11,CCN(CC)CCNC(=O)c1ccc(NC(C)=O)cc1,inactive
12,CCCNC(C)C(=O)Nc1ccccc1C (stereo not given),inactive
13,CCN(CC)CCOCCOC(=O)C1(c2ccccc2)CCCC1,inactive
14,COCCc1ccc(OCC(O)CNC(C)C)cc1 (stereo not given),inactive
15,CN/C(=C\[N+](=O)[O-])NCCSCc1ccc(CN(C)C)o1,inactive
16,CCCN(CCC)C(=O)C(CCC(=O)O)NC(=O)c1ccccc1 (stereo not given),inactive
17,CCn1cc(C(=O)O)c(=O)c2cc3c(cc21)OCO3,inactive
18,CCCCNC(=O)NS(=O)(=O)c1ccc(C)cc1,inactive
19,CCCC(C(=O)OCCN(CC)CC)(c1ccccc1)c1ccccc1,inactive
20,Nc1nc(N)c2nc(-c3ccccc3)c(N)nc2n1,inactive
